Laboratory results taken from PubChem BioAssay (Tox21).
Results filed as inconclusive are left out. The source made the active and inactive calls. Unless noted, the call rests on the fitted dose curve.

Key:
[1] = Nuclear factor erythroid 2-related factor 2/antioxidant responsive element (Nrf2/ARE) small molecule agonists: qHTS cell viability counter screen in human keratinocytes (AID 1919968; active means well fitted curve in the direction sought with a large enough effect in the repeat runs; an effect the other way counts as inactive or inconclusive; further: nearly all actives have a fitted effect of over 55% in size)
In short: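 CellTiter-Fluor fluorescence, read 1 h after reagent, gave viability in the same wells as the ARE-luciferase assay. KeratinoSens cells (1,500/well) had 23 h compound exposure at 37 C/5% CO2 following 5 h plating.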

[2] = Nuclear factor erythroid 2-related factor 2/antioxidant responsive element (Nrf2/ARE) small molecule agonists: luciferase reporter gene qHTS assay in human keratinocytes (AID 1919969); further: nearly all actives have a fitted effect of over 35% in size
[3] = target: Gonadotropin-releasing hormone receptor (Homo sapiens) (UniProt P30968); assay: Human gonadotropin-releasing hormone receptor (GnRHR) small molecule agonists, calcium flux assay in GnRHR-HEK293 cells (AID 1920063); further: nearly all actives have a fitted effect of over 35% in size
In short: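 Agonist mode: compounds at 15 concentrations, in triplicate, went onto calcium dye-loaded GnRHR-HEK293 cells. Intracellular calcium was then followed as 480/540 nm fluorescence at 1 s intervals over 3 min.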

[4] = target: KiSS-1 receptor (Homo sapiens) (UniProt Q969F8); assay: Human kisspeptin (KISS1R) small molecule agonists, calcium flux assay in KISS1R-HEK293 cells (AID 1920064; active means well fitted curve in the direction sought with a large enough effect in the repeat runs; an effect the other way counts as inactive or inconclusive)
In short: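 Agonist mode: intracellular calcium rise tracked at 1 s intervals over 3 min (480/540 nm) immediately after compound addition to dye-loaded KISS1R-HEK293 stable cells. Each compound tested at 15 concentrations in triplicate.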

[5] = G protein-coupled receptor (GPCR) small molecule agonists, calcium flux assay: HEK293 wild type cell line counter screen (AID 1920065)
In short: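 Calcium flux counter screen: compound added in agonist mode at 15 concentrations in triplicate to dye-loaded parental HEK293 cells. Fluorescence (480/540) read kinetically for 3 min; ATP served as positive control.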

[6] = p53 small molecule agonists, cell-based qHTS assay with human liver microsomes (AID 1963577)
In short: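 Cells carrying a p53-responsive bla reporter were rested 5 h (37 C, 5% CO2) before compound transfer. Human liver microsomes plus NADPH, 0.5 mg/mL final apiece, supplied metabolism during the 16 h 37 C exposure.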

[7] = p53 small molecule agonists, cell-based qHTS assay with rat liver microsomes (AID 1963578)
In short: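 Fluorescence from a beta-lactamase reporter under a p53 response element was measured after cells had been incubated 16 h at 37 C with test compound and rat liver microsomes plus NADPH (0.5 mg/mL final each).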

[8] = p53 small molecule agonists, cell-based qHTS assay with human liver microsomes: qHTS cell viability counter screen (AID 1963579); further: nearly all actives have a fitted effect of over 45% in size
In short: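 Seed p53RE-bla cells at 4,000 per well; incubate 5 h at 37 C; add compound, human liver microsomes and NADPH; incubate 16 h at 37 C; add CellTiter-Glo; after 30 min at room temperature, read luminescence.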

[9] = p53 small molecule agonists, cell-based qHTS assay with rat liver microsomes: qHTS cell viability counter screen (AID 1963580); further: nearly all actives have a fitted effect of over 45% in size
In short: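 Luminescent ATP readout (CellTiter-Glo, 30 min at room temperature) reports viability of p53RE-bla HCT-116 cells after 16 h at 37 C with test compounds under metabolic activation by rat liver microsomes and NADPH at 0.5 mg/mL final each.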

[10] = p53 small molecule agonists, cell-based qHTS assay: qHTS cell viability counter screen (AID 1963581); further: nearly all actives have a fitted effect of over 45% in size
In short: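 Counter screen read by CellTiter-Glo luminescence (ATP content, 30 min at room temperature), run in the same wells as the beta-lactamase reporter read. HCT-116 p53RE-bla cells saw compounds for 16 h at 37 C.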

[11] = p53 small molecule agonists, cell-based qHTS assay (AID 1963582; active means well fitted activation curve with a large enough effect in the signal ratio in the repeat runs, not every such curve was filed as active; the % refers to the signal ratio)
In short: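 Read-out is beta-lactamase FRET fluorescence after 2 h at room temperature with LiveBLAzer B/G substrate. p53 response element-bla cells were treated 16 h at 37 C with compounds in DMSO, added 5 h after seeding.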

[12] = target: 5-hydroxytryptamine receptor 2A (Homo sapiens) (UniProt P28223); assay: 5-hydroxytryptamine receptor 2A (HTR2A) small molecule antagonists, cell-based qHTS assay (AID 1963586); further: nearly all actives have a fitted effect of over 45% in size
In short: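 CHO cells stably expressing human HTR2A were plated for 18 h at 37 C, then loaded with calcium dye for 1 h. Compounds were preincubated 5 min at room temperature before DOI (4 nM solution) was added. Kinetic fluorescence was read for 3 min.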

[13] = target: 5-hydroxytryptamine receptor 2A (Homo sapiens) (UniProt P28223); assay: 5-hydroxytryptamine receptor 2A (HTR2A) small molecule agonists, cell-based qHTS assay (AID 1963587); further: nearly all actives have a fitted effect of over 30% in size
In short: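 HTR2A-CHO cells, plated 18 h at 37 C/5% CO2, dye-loaded 1 h at 37 C; compounds in DMSO added by pin tool (agonist mode). Intracellular calcium flux read as kinetic fluorescence on FDSS over 2 min at 1 s intervals.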

[14] = target: Muscarinic acetylcholine receptor M1 (Homo sapiens) (UniProt P11229); assay: Cholinergic receptor muscarinic 1 (CHRM1) small molecule antagonists, cell-based qHTS assay (AID 1963588); further: nearly all actives have a fitted effect of over 40% in size
In short: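 Compounds were tested at 15 concentrations in three independent runs. Dye-loaded CHRM1-CHO cells were exposed 5 min at room temperature before stimulation by acetylcholine added at 50nM. Intracellular calcium was read kinetically on FDSS for 3 min.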

[15] = target: Muscarinic acetylcholine receptor M1 (Homo sapiens) (UniProt P11229); assay: Cholinergic receptor muscarinic 1 (CHRM1) small molecule agonists, cell-based qHTS assay (AID 1963589); further: nearly all actives have a fitted effect of over 35% in size
In short: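 Agonist-mode calcium-flux screen: compounds at 15 concentrations, three independent runs, were pin-transferred onto dye-loaded human CHRM1-CHO cells. Fluorescence was then recorded kinetically every second over minutes.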

[16] = cAMP Responsive Elements (CRE) small molecule agonists, cell-based qHTS assay (AID 1963590)
In short: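 Agonist mode: compound added to CRE-bla HEK 293T cells (2,000/well, 18 h after plating) for 3 h at 37 C/5% CO2. Reporter activity detected via FRET beta-lactamase substrate, 2 h room-temperature loading.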

[17] = cAMP Responsive Elements (CRE) small molecule antagonists, cell-based qHTS assay (AID 1963591; active means well fitted inhibition curve with a large enough effect in the signal ratio in the repeat runs, not every such curve was filed as active; the % refers to the signal ratio)
In short: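 Antagonist mode: compounds are added alongside the adenylyl cyclase activator NKH477 (0.25 uM final) to CRE-bla HEK293T cells for 3 h. LiveBLAzer FRET substrate, 2 h at room temperature, reports bla expression.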

[18] = target: Beta-2 adrenergic receptor (Homo sapiens) (UniProt P07550); assay: Adrenergic beta2 receptor (ADRB2) small molecule antagonists, cell-based qHTS assay (AID 1963592); further: series mostly up to about 92 µM; nearly all actives have a fitted effect of over 50% in size
In short: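 Assay format: CHO-ADRB2 cells, 18-20hr seeding at 37C/5% CO2, then compound plus 1nM isoproterenol agonist mix for 0.5hr RT. Homogeneous time-resolved fluorescence cAMP detection after 1hr, expressed as 665/615 nm ratio.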

[19] = target: Beta-2 adrenergic receptor (Homo sapiens) (UniProt P07550); assay: Adrenergic beta2 receptor (ADRB2) small molecule agonists, cell-based qHTS assay (AID 1963593);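 further: CHO cells stably overexpressing human ADRB2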
In short: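 CHO cells stably over-expressing ADRB2 were plated overnight at 37C, then dosed with compounds plus a stimulation mix containing 100uM IBMX and 25uM Ro-20-1724 for 0.5hr at room temperature. cAMP was measured by HTRF competition, 1hr.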

[20] = target: D(2) dopamine receptor (Homo sapiens) (UniProt P14416); assay: Dopamine D2 receptor (DRD2) small molecule agonists, cell-based qHTS assay (AID 1963594); further: nearly all actives have a fitted effect of over 35% in size
In short: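 HEK293 cells stably expressing DRD2 were cultured 24 h at 37 C, then given Ro20-1724 (0.1 mM final) and compounds for 10 min at room temperature. NKH477 (200nM) was then added for 30 min. cAMP was read by HTRF.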

Measured: Potency

Sequence of D(2) dopamine receptor (Homo sapiens) (P14416 whole entry, looked up): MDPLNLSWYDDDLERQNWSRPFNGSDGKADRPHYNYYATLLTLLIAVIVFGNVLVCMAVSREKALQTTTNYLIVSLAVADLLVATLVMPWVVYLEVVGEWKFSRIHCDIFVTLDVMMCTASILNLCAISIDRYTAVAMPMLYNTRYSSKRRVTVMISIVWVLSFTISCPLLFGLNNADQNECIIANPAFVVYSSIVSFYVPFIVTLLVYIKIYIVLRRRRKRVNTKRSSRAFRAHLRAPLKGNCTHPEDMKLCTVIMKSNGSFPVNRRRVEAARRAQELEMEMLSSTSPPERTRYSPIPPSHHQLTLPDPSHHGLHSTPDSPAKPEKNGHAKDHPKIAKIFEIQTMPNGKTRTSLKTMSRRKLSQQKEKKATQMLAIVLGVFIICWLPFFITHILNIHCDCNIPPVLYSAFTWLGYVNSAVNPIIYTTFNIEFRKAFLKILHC
Sequence of KiSS-1 receptor (Homo sapiens) (Q969F8 whole entry, looked up): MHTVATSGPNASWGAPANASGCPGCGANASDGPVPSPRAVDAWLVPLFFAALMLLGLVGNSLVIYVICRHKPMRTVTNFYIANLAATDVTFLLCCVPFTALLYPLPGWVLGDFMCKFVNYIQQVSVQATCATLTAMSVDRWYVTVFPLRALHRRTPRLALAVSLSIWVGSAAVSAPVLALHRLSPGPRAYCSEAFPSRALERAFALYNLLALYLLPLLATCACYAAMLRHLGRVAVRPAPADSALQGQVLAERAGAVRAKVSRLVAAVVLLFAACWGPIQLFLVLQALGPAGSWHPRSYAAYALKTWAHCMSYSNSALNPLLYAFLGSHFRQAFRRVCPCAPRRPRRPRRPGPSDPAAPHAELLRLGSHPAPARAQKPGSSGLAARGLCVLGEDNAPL
Sequence of Gonadotropin-releasing hormone receptor (Homo sapiens) (P30968 whole entry, looked up): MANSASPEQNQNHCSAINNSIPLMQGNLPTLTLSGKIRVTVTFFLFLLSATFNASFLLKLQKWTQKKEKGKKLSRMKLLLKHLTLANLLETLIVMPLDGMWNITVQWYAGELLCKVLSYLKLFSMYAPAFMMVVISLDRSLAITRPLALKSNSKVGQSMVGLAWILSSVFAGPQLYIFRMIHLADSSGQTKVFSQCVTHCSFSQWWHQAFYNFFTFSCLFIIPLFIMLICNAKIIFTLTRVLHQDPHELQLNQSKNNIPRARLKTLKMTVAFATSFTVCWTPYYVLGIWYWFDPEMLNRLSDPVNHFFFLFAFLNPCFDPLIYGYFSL
Sequence of Beta-2 adrenergic receptor (Homo sapiens) (P07550 whole entry, looked up): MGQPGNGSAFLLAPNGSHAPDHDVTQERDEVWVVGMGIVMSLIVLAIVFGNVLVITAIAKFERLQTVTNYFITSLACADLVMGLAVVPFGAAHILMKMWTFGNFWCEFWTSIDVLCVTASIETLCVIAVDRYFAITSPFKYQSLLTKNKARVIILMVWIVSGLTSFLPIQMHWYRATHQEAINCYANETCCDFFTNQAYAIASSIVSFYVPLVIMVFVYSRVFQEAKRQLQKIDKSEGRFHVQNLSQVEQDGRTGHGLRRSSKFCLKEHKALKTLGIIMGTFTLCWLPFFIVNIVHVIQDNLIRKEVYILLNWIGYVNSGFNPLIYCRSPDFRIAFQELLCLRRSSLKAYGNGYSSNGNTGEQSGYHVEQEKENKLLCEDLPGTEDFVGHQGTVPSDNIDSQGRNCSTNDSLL
Sequence of Muscarinic acetylcholine receptor M1 (Homo sapiens) (P11229 whole entry, looked up): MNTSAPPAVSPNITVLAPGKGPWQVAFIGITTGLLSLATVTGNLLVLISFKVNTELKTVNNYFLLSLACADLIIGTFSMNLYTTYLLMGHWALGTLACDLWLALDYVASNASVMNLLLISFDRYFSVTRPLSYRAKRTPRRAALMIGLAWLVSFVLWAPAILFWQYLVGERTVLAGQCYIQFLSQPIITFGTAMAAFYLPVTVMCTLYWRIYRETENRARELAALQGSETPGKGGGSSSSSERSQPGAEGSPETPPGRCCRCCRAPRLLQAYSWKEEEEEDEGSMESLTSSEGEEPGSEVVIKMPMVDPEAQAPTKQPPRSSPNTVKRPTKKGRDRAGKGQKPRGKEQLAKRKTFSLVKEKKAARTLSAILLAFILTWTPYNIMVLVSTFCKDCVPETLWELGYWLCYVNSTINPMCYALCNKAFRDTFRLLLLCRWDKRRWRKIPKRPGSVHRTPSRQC
Sequence of 5-hydroxytryptamine receptor 2A (Homo sapiens) (P28223 whole entry, looked up): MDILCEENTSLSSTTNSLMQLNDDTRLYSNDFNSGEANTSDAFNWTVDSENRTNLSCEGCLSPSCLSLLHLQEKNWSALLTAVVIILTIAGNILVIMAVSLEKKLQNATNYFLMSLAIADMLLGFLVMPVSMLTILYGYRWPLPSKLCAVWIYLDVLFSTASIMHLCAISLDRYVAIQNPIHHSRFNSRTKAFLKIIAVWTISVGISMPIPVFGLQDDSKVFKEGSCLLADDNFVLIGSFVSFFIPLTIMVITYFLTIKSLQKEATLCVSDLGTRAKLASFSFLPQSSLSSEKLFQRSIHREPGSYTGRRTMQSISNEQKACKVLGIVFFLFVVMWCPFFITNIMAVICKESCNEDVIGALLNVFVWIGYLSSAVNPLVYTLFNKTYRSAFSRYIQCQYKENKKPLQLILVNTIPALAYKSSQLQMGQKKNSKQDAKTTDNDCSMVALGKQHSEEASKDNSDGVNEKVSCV

C=CCCCCCCCCO
inactive: all assays above

NNS(=O)(=O)c1ccc(Oc2ccc(S(=O)(=O)NN)cc2)cc1
inactive: all assays above

CO[C@@]1(NC(=O)CSC[C@@H](N)C(=O)O)C(=O)N2C(C(=O)O)=C(CSc3nnnn3C)CS[C@@H]21
inactive: all assays above

CCCOC(=O)C(C)O (stereo not given)
inactive: all assays above

CC(S)C(=O)NCC(=O)O (stereo not given)
inactive: all assays above

NCCNCCO
inactive: all assays above

Cc1ccc2ccccc2c1[N+](=O)[O-]
inactive: all assays above

CC1C(C)(C)C2=C(C(=O)CCC2)C1(C)C (stereo not given)
inactive: all assays above

COC(=O)Nc1ccc(Cl)c(Cl)c1
inactive: all assays above

O=C(O)c1ccc(OCCCOc2ccc(C(=O)O)cc2)cc1
inactive: all assays above

CC/C=C/CCO
inactive: all assays above

[K+]
inactive: all assays above

NC(=O)c1ccc([N+](=O)[O-])cc1Cl
inactive: all assays above

CC(=O)/C=C/c1ccco1
inactive: all assays above
